Test [1] in a line: qHTS assay for measurement of the activity of small molecule inhibitors on Zika virus induced Caspase-3 activity in human iPSC derived neural progenitor cells (hNPCs) (AID 1224857). Further: nearly all actives have a fitted effect of over 65% in size. The gist of the method: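 Cells were plated at 350 per well and grown 16 to 20 hours. Compound pretreatment lasted one hour, after which ZIKV (2 FFU/cell) was added for 6 hours. Percent inhibition was normalized between uninfected and infected controls.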
(Quantitative high-throughput screening tests each substance at several concentrations.)

Test [2] is described as follows: qHTS assay for measurement of the activity of small molecule inhibitors on Zika virus induced Caspase-3 activity in human astrocytoma cells (AID 1224859). Summed up: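 Percent inhibition of virus-induced caspase-3/7 signal is calculated against uninfected and ZIKV-infected control cells. Cells are SNB-19, infected at 2 FFU/cell for 6 h after 1 h compound exposure.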

Test [3] in a line: qHTS Screen of the MIPE 4.0 Collection Against Ewings Sarcoma (RDES) (AID 1259252). Further: nearly all actives have a fitted effect of over 35% in size. Further: potency means the concentration at half of the fitted maximal effect. The gist of the method:
(§1)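 Compound titrations go onto adherent log-phase cells 4 h after seeding, incubate 48 h at 37C, then CellTiter-Glo luminescence reports viability relative to DMSO and cell-free controls.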

Test [4] is described as follows: qHTS Screen of the MIPE 4.0 Collection Against Ewings Sarcoma (TC71) (AID 1259253). Further: nearly all actives have a fitted effect of over 40% in size. Further: potency means the concentration at half of the fitted maximal effect. Summed up: as §1
Test [5] can be described thus: qHTS Screen of the MIPE 4.0 Collection Against Ewings Sarcoma (EW8) (AID 1259255). Further: nearly all actives have a fitted effect of over 35% in size. Further: potency means the concentration at half of the fitted maximal effect. The gist of the method:
as §1

Test [6] can be described thus: qHTS Screen of the MIPE 4.0 Collection Against Ewings Sarcoma (TC32) (AID 1259256). Further: nearly all actives have a fitted effect of over 45% in size. Further: potency means the concentration at half of the fitted maximal effect. The gist of the method: as §1
Test [7] in a line: Identifying Small Molecule Inhibitors of Pancreatic Cancer Stem Cells (SN12C, Adherent) (AID 1259358).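 Further: cell survival measured after 48 h of compound exposure.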 Further: potency means the concentration at half of the fitted maximal effect. The gist of the method: (§2)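 Viability is scored by CellTiter-Glo luminescence 48 h after dosing, expressed as percent activity against vehicle and no-cell references. Spheroid formats rely on cells cultured 14 days in stem cell media beforehand.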
The nature of test [8]: Identifying Small Molecule Inhibitors of Pancreatic Cancer Stem Cells (Panc1, Spheroid) (AID 1259359).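 Further: potency means the concentration at half of the fitted maximal effect; compound exposure lasted 48 h before reading.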 The gist of the method:
as §2

Test [9] in a line: Identifying Small Molecule Inhibitors of Pancreatic Cancer Stem Cells (A2780, Spheroid) (AID 1259357).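 Further: potency means the concentration at half of the fitted maximal effect; compound exposure lasted 48 h before the ATP luminescence read.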 The following applies: Potency: A2780 spheroid viability. Summed up: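 Cytotoxicity read by CellTiter-Glo luminescence after 48 h compound exposure at 37C; percent activity scaled between DMSO-treated cells and cell-free wells. Spheroid formats used cells pre-formed 14 days in stem cell media on hydrogel.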

Inconclusive results are not listed. Calls of active or inactive are those of the source. The call rests on the fitted dose curve; in most records, active means well fitted curve in the direction sought with a large enough effect; inconclusive means small, poorly fitted or top-dose-only effect, or another doubt; inactive means no such curve, though single readings can be large; an effect the other way counts as inactive or inconclusive.

We go through 22 molecules from PubChem BioAssay (NCATS).

Turning to `C=CC(=O)Nc1cccc(Oc2nc(Nc3ccc(N4CCN(C)CC4)cc3OC)ncc2Cl)c1`, the Potency entry in test [1] and in test [2] was “inactive” each time. Moreover, the Potency is 0.0187 µM (active) in test [3]; 0.0074 µM (active) in test [4]; 0.0209 µM (active) in [5]; 0.0148 µM (active) in [6]; 23.5 µM (active) in test [7].
For `COc1ccc2c(OCc3nnc4ccc(-c5ccccc5)nn34)ccnc2c1`, the Potency result in [1], in test [2], in test [4], in test [5] and in test [6] was “inactive” in each case.
For `CCOc1ccccc1OCCNC(C)Cc1ccc(OC)c(S(N)(=O)=O)c1` (centres undefined), the Potency entry in test [1], in [2], in [4], in test [5] and in test [6] was “inactive” in each case.
Turning to `CC(C)C[C@H](NC(=O)CNC(=O)c1cc(Cl)ccc1Cl)B(O)O`, the Potency result in test [1] and in test [2] was “inactive” in each case. Also, the Potency was 0.332 µM (active) in [4]; 0.148 µM (active) in test [5]; 0.469 µM (active) in [6]; 0.132 µM (active) in test [7]; 0.0935 µM (active) in test [8].
As for `Cc1cc(Nc2cc(N3CCN(C)CC3)nc(Sc3ccc(NC(=O)C4CC4)cc3)n2)n[nH]1`, the Potency entry in [1] and in [2] was “inactive” throughout. Also, the Potency in test [4] is 6.62 µM (active); in test [5], 0.296 µM (active); in test [6], 1.18 µM (active); in test [7], 20.9 µM (active).
As to `O=C(CCCCCCNC(=O)c1cnc(N(c2ccccc2)c2ccccc2)nc1)NO`, the Potency result in [1] and in test [2] was “inactive” throughout. Also, the Potency in test [4] was 5.9 µM (active); in [5], 4.18 µM (active); in test [6], 5.26 µM (active).
`CC(C)(C)c1cc(C(C)(C)C)c(NC(=O)c2c[nH]c3ccccc3c2=O)cc1O`: the Potency result in [1], in test [3], in [4], in test [5] and in test [6] was “inactive” each time.
Take `COc1ccc(C=Cc2cc(OC)c(OC)c(OC)c2)cc1O`: the Potency entry in test [1], in test [2], in test [4], in [5] and in test [6] was “inactive” each time. In test [7], the Potency was 0.0026 µM (active).
With `CC(=O)SC[C@@H](C)C(=O)N1CCC[C@H]1C(=O)N[C@@H](Cc1ccccc1)C(=O)O`, the Potency entry in test [1], in [2], in [4], in test [5], in test [6] and in test [7] was “inactive” each time.
In the case of `CC(C)=CCCC(C)=CCCC(C)=CCSc1ccccc1C(=O)O`, the Potency entry in test [1], in [2] and in [7] was “inactive” each time. Further, the Potency in [4] was 2.35 µM (active); in test [5], 2.64 µM (active); in test [6], 1.87 µM (active).
On to `CC1(C)CC(=O)c2c(C(F)(F)F)nn(-c3ccc(C(N)=O)c(NC4CCC(OC(=O)CN)CC4)c3)c2C1` (centres undefined), for which the Potency result in test [1] and in test [2] was “inactive” in each case. The Potency in [4] was 0.166 µM (active); in test [5], 0.209 µM (active); in [6], 0.132 µM (active).
Turning to `CC[C@H](CO)Nc1nc(NCc2ccccc2)c2ncn(C(C)C)c2n1`, the Potency entry in test [1] and in test [2] was “inactive” throughout. Also, the Potency in test [4] is 20.9 µM (active); in test [5], 29.6 µM (active); in test [6], 20.9 µM (active); in [9], 20.9 µM (active).
For `COC(=O)C1=C(C)NC(C)=C(C(=O)OCCN2CCN(C(c3ccccc3)c3ccccc3)CC2)C1c1cccc([N+](=O)[O-])c1` (centres undefined), the Potency result in test [1], in [2], in test [4], in test [5] and in [6] was “inactive” in each case.
Turning to `O=C(O)c1ccc2c(c1)nc(Nc1cccc(Cl)c1)c1ccncc12`, the Potency result in test [1] and in [2] was “inactive” in each case. Further, the Potency in [4] is 4.69 µM (active); in test [5], 7.43 µM (active); in [6], 5.9 µM (active).
Turning to `Cc1c(NC(=O)OC[C@@H]2COCCN2)cn2ncnc(Nc3ccc4c(cnn4Cc4cccc(F)c4)c3)c12`, the Potency entry in test [1] is “inactive”. The Potency in [3] is 0.166 µM (active); in [4] it was 1.05 µM (active); in test [5] it was 1.48 µM (active); in [6], 0.935 µM (active).
The like results for `COc1c(OCCCN2CCOCC2)ccc2c3n(c(=NC(=O)c4cnc(N)nc4)nc12)CCN3` were, in that order, “inactive”, 0.0575 µM (active), 1.82 µM (active), 0.724 µM (active) and 0.457 µM (active).
Consider `NC(=O)c1cccc2cn(-c3ccc([C@@H]4CCCNC4)cc3)nc12`, for which the Potency result in [1] was “inactive”. The Potency in test [3] is 1.87 µM (active); in test [4], 3.72 µM (active); in test [5] it was 7.43 µM (active); in test [6], 2.35 µM (active).
Consider `CCN(CC)CCCCNc1ncc2cc(-c3cc(OC)cc(OC)c3)c(NC(=O)NC(C)(C)C)nc2n1`, for which the Potency entry in test [1] and in test [2] was “inactive” throughout. Besides, the Potency is 16.6 µM (active) in test [4]; 18.7 µM (active) in [5]; 16.6 µM (active) in test [6]; 14.8 µM (active) in test [7]; 18.7 µM (active) in test [8].
For the molecule `C1=CCOCc2cc(ccc2OCCN2CCCC2)Nc2nccc(n2)-c2cccc(c2)OCC1`, the Potency entry in test [1] and in [2] was “inactive” in each case. Moreover, the Potency in [4] is 4.69 µM (active); in test [5], 6.62 µM (active); in [6] it was 7.43 µM (active); in test [9] it was 3.32 µM (active); in [7], 5.26 µM (active).
Consider `O=C(Nc1cn[nH]c1-c1nc2ccc(CN3CCOCC3)cc2[nH]1)NC1CC1`, for which the Potency result in test [1] was “inactive”. The Potency in [3] was 3.72 µM (active); in test [4], 7.43 µM (active); in test [5], 0.0332 µM (active); in [6] it was 0.0662 µM (active).
On to `Nc1nc(Nc2ccc(S(N)(=O)=O)cc2)nn1C(=O)c1c(F)cccc1F`, for which the Potency result in test [1] and in test [2] was “inactive” in each case. The Potency is 5.26 µM (active) in test [4], 8.33 µM (active) in [5], 7.43 µM (active) in test [6] and 4.18 µM (active) in test [9].
As to `Clc1ccc2ncc(-c3cccc(NC4CNC4)n3)n2c1`, the Potency entry in [1] is “inactive”. Further, the Potency in test [3] is 18.7 µM (active); in test [4], 20.9 µM (active); in test [5], 3.32 µM (active); in test [6] it was 18.7 µM (active).
